Assay [1] is described as follows: small molecules captured by biotinylated probe aFSTL3 – biochemical, small-molecule microarray, fluorescence 635/667, stem cell growth factor project, primary screen (AID 1064).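 Note: measures binding of the biotinylated anti-FSTL3 antibody to printed compounds.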 Conditions: higher = more signal.
Assay [2] can be described thus: binders from COS7 lysate, DM2A8 probe, primary screen, torsin A project, cell lysate, small-molecule microarray, fluorescence 635/667 (AID 1065). As to conditions: higher = more signal, COS7 lysate expressing mutant human TOR1A.
A short description of assay [3]: small molecules captured by biotinylated probe aFGF2 – biochemical, small-molecule microarray, fluorescence 635/667, stem cell growth factor project, primary screen (AID 1067).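 Note: measures binding of biotinylated aFGF2 protein to printed compounds on slides; z-score merges feature fluorescence and signal-to-noise across triplicate slides.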 Conditions: higher = more signal.
Assay [4] in a line: small molecules captured by biotinylated probe aFGF10 – biochemical, small-molecule microarray, fluorescence 635/667, stem cell growth factor project, primary screen (AID 1071).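 Note: score merges 667 nm spot intensity and signal to noise from triplicate slides.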 Conditions: higher = more signal.
Assay [5] concerns the target Neurogenic locus notch homolog protein 2 (Homo sapiens) (UniProt Q04721). The assay is described as follows: small molecules binding Notch2 protein – biochemical, small-molecule microarray, 635 nm fluorescence, stem cell growth factors, primary screen (AID 1073). As to conditions: higher = more signal.
Assay [6] has as its target Pro-neuregulin-1, membrane-bound isoform (Homo sapiens) (UniProt Q02297). In words: small molecules binding neuregulin-1 protein – biochemical, small-molecule microarray, fluorescence 635/667, psychiatric disease protein project, primary screen (AID 1075).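 Note: score combines 667 nm spot fluorescence with signal to noise.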 As to conditions: NRG1 binding, 635 nm fluorescence, higher = more signal.
Assay [7] concerns Neuregulin-1 EGF-like domain. In words: small molecules binding NRG1 EGF domain – biochemical, small-molecule microarray, 635 nm fluorescence, primary screen (AID 1081).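 Note: binding of the protein to compounds printed on small-molecule microarray slides.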 Conditions: higher = more signal.
The nature of assay [8]: FRG1 expression reporter modulators in myotubes – cell-based, C2C12 myotubes, firefly/Renilla luciferase, luminescence, FRG1 inhibition for FSHD, primary screen (AID 1084). Conditions: FRG1 promoter luciferase, higher = more signal, called active from +8 up or from −8 down.
Assay [9] is described as follows: small molecules captured by biotinylated probe aFST – biochemical, small-molecule microarray, fluorescence 635/667, stem cell growth factor project, primary screen (AID 1086).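 Note: score merges 667 nm fluorescence with signal-to-noise of each printed compound spot.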 As to conditions: higher = more signal.
Assay [10] can be described thus: binders of probe aHhip on microarray, primary screen, stem cell growth factor project, biochemical, small-molecule microarray, fluorescence 635/667 (AID 1087).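 Note: score merges spot fluorescence at 667nm with spot signal to noise ratio.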 Conditions: higher = more signal.
Assay [11] concerns PRMT1 (protein arginine N-methyltransferase 1). The assay is described as follows: small molecules binding arginine methyltransferase PRMT1 – biochemical, small-molecule microarray, 635 nm fluorescence, primary screen (AID 1088).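 Note: binding of Prmt1 protein to compounds spotted on small-molecule microarray slides.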 Conditions: higher = more signal.
Assay [12] is described as follows: growth effects on S. cerevisiae YJM789 – YJM789 clinical isolate, OD600, 24 h, basal, primary screen (AID 1089).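 Note: growth of clinical yeast isolate S. cerevisiae YJM 789 seeded 1000 cells per well; test concentration not given here.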 Conditions: higher = more signal, called active from +8 up or from −8 down.
Assay [13] can be described thus: S. pombe growth modifiers, basal conditions – strain 972, OD600, 24 h, no modulator, primary screen (AID 1090).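 Note: basal condition with compound alone and no growth modifier present; test concentration not given here.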 As to conditions: S. pombe 972 growth, higher = more signal, called active from +8 up or from −8 down.
Assay [14] in a line: budding yeast growth modifiers under rapamycin – strain BY4716, OD600, 96 h, primary screen (AID 1091). Note: test concentration not given here. Conditions: S. cerevisiae BY4716 + rapamycin, higher = more signal, called active from +8 up or from −8 down.
Assay [15] has as its target Torsin-1A-interacting protein 2 (Homo sapiens) (UniProt Q8NFQ8). The assay is described as follows: small molecules binding lysate-expressed LULL1 – cell lysate, human LULL1 lysate, 635/667 nm fluorescence, primary screen (AID 1092).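 Note: probe is lysate of COS7 cells overexpressing human LULL1; score merges per-feature 667 nm fluorescence with signal-to-noise.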 As to conditions: small-molecule microarray, hLULL1 lysate binding, 635 nm fluorescence; higher = more signal.
Assay [16] in a line: optical density change of DRC41 E. coli – strain DRC41, OD650, 24 h, E. coli filamentation project, primary screen (AID 1093).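 Note: MC1000 strain lacking acrAB efflux and sulA so SOS filamentation is blocked; test concentration not given here.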 Conditions: E. coli DRC41 growth, higher = more signal, called active from +8 up or from −8 down.
The nature of assay [17]: probe aLefty2 binding to arrayed compounds – biochemical, biotinylated probe, 635/667 nm fluorescence, primary screen (AID 1094).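 Note: score merges spot fluorescence near 667 nm with spot signal-to-noise ratio.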 As to conditions: small-molecule microarray, higher = more signal.
Assay [18] has as its system Noggin (protein binding on small-molecule microarray). In words: small molecules binding Noggin protein – biochemical, 635/667 nm fluorescence, primary screen (AID 1095).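 Note: score merges 667 nm feature fluorescence with signal to noise over triplicate slides.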 As to conditions: 635 nm fluorescence, higher = more signal.
The target in assay [19] is Neurogenic locus notch homolog protein 3 (Homo sapiens) (UniProt Q9UM47). In words: small molecules binding NOTCH3 protein – biochemical, 635/667 nm fluorescence, primary screen (AID 1096). As to conditions: small-molecule microarray, 635 nm fluorescence, higher = more signal.
Assay [20] can be described thus: probe aEGFR binding to arrayed compounds – biochemical, biotinylated probe, 635/667 nm fluorescence, primary screen (AID 1097).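 Note: probe is a biotinylated anti-EGFR antibody binding compounds printed on slides; score combines fluorescence near 667 nm and signal to noise of each spot.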 Conditions: small-molecule microarray, higher = more signal.

Molecules are shown by their SMILES. Calls of active or inactive are those of the source.

Sequence of Pro-neuregulin-1, membrane-bound isoform (Homo sapiens) (Q02297 whole entry, looked up, the tested form may be a part, canonical isoform): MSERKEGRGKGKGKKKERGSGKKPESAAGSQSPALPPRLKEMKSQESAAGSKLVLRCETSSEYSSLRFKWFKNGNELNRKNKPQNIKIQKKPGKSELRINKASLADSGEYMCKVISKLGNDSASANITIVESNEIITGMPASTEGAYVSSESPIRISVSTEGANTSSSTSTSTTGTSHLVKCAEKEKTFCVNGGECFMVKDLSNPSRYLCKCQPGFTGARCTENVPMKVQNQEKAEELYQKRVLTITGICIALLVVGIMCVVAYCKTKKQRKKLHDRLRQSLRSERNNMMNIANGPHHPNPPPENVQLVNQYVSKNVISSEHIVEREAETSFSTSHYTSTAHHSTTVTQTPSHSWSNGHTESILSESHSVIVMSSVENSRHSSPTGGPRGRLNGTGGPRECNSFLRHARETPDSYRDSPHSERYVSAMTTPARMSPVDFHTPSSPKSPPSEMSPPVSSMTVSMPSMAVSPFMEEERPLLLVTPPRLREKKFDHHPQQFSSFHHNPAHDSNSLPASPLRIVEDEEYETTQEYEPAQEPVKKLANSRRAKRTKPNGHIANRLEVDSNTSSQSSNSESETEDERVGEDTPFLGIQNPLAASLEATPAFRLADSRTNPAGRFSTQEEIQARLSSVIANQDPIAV
Sequence of Neurogenic locus notch homolog protein 3 (Homo sapiens) (Q9UM47 whole entry, looked up): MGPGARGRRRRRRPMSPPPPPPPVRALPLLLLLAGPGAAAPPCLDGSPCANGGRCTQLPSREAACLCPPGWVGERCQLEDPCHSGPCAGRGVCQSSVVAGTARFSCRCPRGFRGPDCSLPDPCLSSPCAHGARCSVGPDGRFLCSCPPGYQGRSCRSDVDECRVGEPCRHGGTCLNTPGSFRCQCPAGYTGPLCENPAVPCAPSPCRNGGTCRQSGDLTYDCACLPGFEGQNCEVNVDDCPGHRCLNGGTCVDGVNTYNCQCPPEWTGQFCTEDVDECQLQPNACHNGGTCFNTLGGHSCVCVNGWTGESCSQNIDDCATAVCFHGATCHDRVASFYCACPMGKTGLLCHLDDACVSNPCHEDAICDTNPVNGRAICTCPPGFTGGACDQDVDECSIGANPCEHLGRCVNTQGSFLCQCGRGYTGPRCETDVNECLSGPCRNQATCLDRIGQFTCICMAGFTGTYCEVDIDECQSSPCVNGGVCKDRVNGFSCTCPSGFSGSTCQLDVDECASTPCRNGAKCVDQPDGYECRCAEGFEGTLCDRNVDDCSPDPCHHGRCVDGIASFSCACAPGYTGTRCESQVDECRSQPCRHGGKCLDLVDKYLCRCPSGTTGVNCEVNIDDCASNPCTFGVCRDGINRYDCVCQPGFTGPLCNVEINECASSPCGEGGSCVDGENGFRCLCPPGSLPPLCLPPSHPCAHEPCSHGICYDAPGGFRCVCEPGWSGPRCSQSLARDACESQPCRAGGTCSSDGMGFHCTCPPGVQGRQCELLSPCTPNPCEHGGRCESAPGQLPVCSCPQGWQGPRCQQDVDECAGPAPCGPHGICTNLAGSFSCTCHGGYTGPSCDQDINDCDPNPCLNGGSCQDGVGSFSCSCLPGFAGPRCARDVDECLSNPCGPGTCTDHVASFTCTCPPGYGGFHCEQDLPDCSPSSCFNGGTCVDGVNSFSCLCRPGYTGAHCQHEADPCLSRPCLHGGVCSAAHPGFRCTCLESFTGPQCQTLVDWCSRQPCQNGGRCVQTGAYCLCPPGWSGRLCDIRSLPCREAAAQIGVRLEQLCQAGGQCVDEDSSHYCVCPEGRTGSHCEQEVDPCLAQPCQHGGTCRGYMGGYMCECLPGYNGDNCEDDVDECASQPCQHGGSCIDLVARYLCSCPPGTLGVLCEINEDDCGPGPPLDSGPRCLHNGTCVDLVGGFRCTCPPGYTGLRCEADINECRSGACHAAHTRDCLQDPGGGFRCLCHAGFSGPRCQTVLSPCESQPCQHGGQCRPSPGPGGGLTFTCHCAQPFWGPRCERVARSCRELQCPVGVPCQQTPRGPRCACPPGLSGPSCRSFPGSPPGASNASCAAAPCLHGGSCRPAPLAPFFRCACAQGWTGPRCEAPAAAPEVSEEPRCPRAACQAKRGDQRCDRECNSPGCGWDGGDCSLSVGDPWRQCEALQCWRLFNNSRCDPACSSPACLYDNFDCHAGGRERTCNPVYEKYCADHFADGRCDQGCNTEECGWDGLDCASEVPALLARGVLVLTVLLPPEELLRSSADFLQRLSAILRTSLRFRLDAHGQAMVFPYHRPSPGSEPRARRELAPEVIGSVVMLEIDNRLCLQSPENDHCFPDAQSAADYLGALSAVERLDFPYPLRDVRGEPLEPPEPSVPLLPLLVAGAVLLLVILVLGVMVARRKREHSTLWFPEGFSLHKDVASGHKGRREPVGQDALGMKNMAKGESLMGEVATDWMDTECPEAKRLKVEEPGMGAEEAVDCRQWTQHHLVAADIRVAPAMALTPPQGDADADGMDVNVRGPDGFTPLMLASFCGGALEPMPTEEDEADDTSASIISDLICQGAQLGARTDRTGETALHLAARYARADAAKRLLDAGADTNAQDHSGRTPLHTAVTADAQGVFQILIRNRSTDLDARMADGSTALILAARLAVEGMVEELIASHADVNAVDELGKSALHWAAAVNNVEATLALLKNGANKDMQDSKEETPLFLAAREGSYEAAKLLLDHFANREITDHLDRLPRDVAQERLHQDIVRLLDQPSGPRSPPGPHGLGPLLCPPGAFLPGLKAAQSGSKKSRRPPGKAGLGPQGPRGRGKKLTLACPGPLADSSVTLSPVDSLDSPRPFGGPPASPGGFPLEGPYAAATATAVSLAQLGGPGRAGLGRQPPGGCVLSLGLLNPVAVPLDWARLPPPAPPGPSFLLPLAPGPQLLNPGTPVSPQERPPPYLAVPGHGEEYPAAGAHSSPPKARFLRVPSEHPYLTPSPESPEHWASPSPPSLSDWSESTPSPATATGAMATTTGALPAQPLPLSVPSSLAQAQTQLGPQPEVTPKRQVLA
Sequence of Torsin-1A-interacting protein 2 (Homo sapiens) (Q8NFQ8 whole entry, looked up): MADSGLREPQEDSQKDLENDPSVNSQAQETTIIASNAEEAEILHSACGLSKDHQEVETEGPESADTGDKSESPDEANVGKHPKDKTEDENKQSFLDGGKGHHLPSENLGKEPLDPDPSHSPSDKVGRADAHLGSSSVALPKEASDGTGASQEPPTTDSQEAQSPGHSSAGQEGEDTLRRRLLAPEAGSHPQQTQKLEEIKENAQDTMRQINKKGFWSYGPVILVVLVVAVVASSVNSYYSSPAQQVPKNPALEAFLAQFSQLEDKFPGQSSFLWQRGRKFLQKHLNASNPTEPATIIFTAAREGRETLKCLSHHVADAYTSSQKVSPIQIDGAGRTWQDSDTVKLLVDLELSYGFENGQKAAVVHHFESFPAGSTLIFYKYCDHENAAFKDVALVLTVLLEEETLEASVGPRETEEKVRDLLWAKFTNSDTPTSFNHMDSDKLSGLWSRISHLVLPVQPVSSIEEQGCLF

With `COC(=O)C1=C(C)N(Cc2ccccc2)[C@]23O[C@](C(=O)OC)(C(=O)N2[C@@H]1c1ccccc1)C(C(=O)OC)=C3C(=O)OC`, the composite z-score was -0.309 in [1]; 0.458 in [2]; -0.0232 in [3]; 1.1 in assay [4]; 0.926 in assay [5]; 0.435 in [6]. Further, the composite z-score in [7] is 1.21; in assay [9] it was 0.294; in assay [10] it was -0.0003; in [11], 1.36; in assay [15], 1.31; in [17] it was -0.0228. Moreover, the composite z-score in assay [18] was determined as 0.551; in assay [19], 1.12; in assay [20], 0.0478. The z-score in assay [8] was -1.51 (inactive); in [12], -1.68 (inactive); in assay [13] it was -2.66 (inactive); in assay [14] it was -1.85 (inactive); in assay [16], 0.521 (inactive).

Regarding `COc1cccc([C@H]2Oc3ccc(OC)cc3C(=NO[C@@H](C)c3cn([C@H](CO)Cc4ccccc4)nn3)[C@@H]2O)c1`, the composite z-score in [1] is -0.234; in assay [2], -0.346; in assay [3] it was -0.133; in [4], 0.226; in assay [5] it was -0.188; in assay [6], 0.428. Moreover, the composite z-score was -0.123 in [7]; 0.105 in assay [9]; -0.134 in [10]; 0.0733 in assay [11]; -0.123 in [15]; -0.21 in [17]. In addition, the composite z-score in assay [18] is -0.335; in assay [19], -0.367; in [20] it was -0.18. Further, the z-score was 0.213 (inactive) in [8]; 0.401 (inactive) in assay [12]; 0.0329 (inactive) in assay [13]; 0.0485 (inactive) in assay [14]; -0.486 (inactive) in [16].

Regarding `O=c1n(Cc2cc3c(cc2Cl)OCO3)c(=O)n2n1CC[C@@H]1C(=NOC[C@@H](O)COCc3ccco3)[C@H]3O[C@H]3[C@@H](O)[C@@H]12`, the composite z-score in assay [1] was -0.247; in assay [2] it was 0.28; in assay [3] it was -0.0878; in assay [4] it was 0.217; in assay [5] it was 0.169; in assay [6], -0.112. Moreover, the composite z-score in assay [7] is 0.0421; in assay [9] it was -0.142; in assay [10], 0.0398; in [11], 0.101; in assay [15], 0.177; in assay [17], -0.286. For the same molecule, the composite z-score in assay [18] is 0.323; in assay [19], 0.667; in assay [20], -0.0976. The z-score is 0.0388 (inactive) in assay [8]; 1.52 (inactive) in [12]; 0.807 (inactive) in assay [13]; 1.24 (inactive) in assay [14]; 0.283 (inactive) in assay [16].

For `COc1cccc([C@H]2Oc3ccc(OC)cc3C(=NO[C@@H]3O[C@H](COC(C)=O)[C@@H](OC(C)=O)[C@H](OC(C)=O)[C@H]3OC(C)=O)[C@@H]2O)c1`, the composite z-score is -0.533 in assay [1]; 0.974 in assay [2]; -0.116 in [3]; 0.326 in [4]; 0.842 in [5]; -0.62 in assay [6]. The composite z-score in assay [7] is -0.782; in assay [9], 0.198; in assay [10], 0.0972; in [11] it was 0.102; in assay [15], -0.0867; in assay [17], -0.119. Also, the composite z-score came out at 0.35 in [18], 0.615 in [19] and 0.0009 in [20]. Moreover, the z-score in assay [8] was 1.59 (inactive); in assay [12], -1.07 (inactive); in assay [13] it was 1.14 (inactive); in [14], -0.239 (inactive); in assay [16], 0.373 (inactive).

For `CO[C@H]1COC(=O)[C@@H](Cc2ccccc2)NC(=O)[C@@H](C)COC(=O)CCC[C@@H]1C`, the composite z-score in assay [1] was -0.388; in assay [2], 0.433; in assay [3], -0.0319; in assay [4] it was 0.286; in [5] it was 0.106; in [6], -0.203. Also, the composite z-score in [7] was -0.361; in [9] it was 0.23; in assay [10] it was -0.0391; in [11], 0.231; in assay [15] it was -0.502; in assay [17] it was -0.185. Also, the composite z-score in assay [18] is 0.304; in [19], -0.0051; in [20], -0.0152. Also, the z-score in assay [8] was -0.224 (inactive); in assay [12], -0.875 (inactive); in assay [13], -0.301 (inactive); in assay [14], -0.784 (inactive); in assay [16] it was 0.17 (inactive).

The values are drawn from PubChem BioAssay.
